High-throughput results deposited in PubChem by National Center for Advancing Translational Sciences (NCATS).
In the library only some 1.6% were active in any assay of this set; here they are far more common.
HTT aggregate: inhibitors of mutant huntingtin aggregate formation in PC12 cells; PC12 HttQ103-GFP aggregates, Acumen cytometry, 40 h; Potency, µM (doses to about 46.1 µM), without a hit: at the top dose activity change, negative = inhibition, actives largely listed as inhibitors; 220,000 tested, 1.1% active; note: potency is the fitted concentration of half-maximal effect; % is set by controls: 0 for no effect and ±100 for the full control effect; nearly all actives have a fitted effect of over 60% in size
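Compounds (qHTS titration) were added to PC12 cells expressing an ecdysone-driven HTT exon 1 Q103–GFP fusion after induction with 100 nM tebufenozide. Aggregate formation was measured as GFP objects in cell lysates.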
IMPase cell inh: IMPase inhibition in cells; P97697; inhibition (IP1 accumulation), % at 46.1 µM; CHO-M1 cells, IP1 accumulation, HTRF TR-FRET ratio; 120,000 tested, under 10 active; active = well fitted curve in the direction sought with a large enough effect in the signal ratio, not every such curve was filed as active; inconclusive = small, poorly fitted or top-dose-only effect, or a change in a side signal; inactive = no such curve, though single readings can be large or run the other way; the % refers to the signal ratio;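 note: cells stimulated with carbachol in lithium chloride buffer; plate controls were DMSO basal wells for no effect and reference inhibitor wells for full effect; higher means more IMPase inhibition seen as more IP1 and lower FRET ratio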
Target sequence (P97697 whole entry, looked up): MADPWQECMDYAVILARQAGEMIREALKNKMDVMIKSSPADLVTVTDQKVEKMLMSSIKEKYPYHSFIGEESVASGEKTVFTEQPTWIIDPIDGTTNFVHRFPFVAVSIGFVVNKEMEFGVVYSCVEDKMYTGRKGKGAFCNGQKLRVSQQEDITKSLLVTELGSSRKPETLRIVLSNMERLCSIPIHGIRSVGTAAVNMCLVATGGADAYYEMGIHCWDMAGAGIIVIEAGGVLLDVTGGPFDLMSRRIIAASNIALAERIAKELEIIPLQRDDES
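CHO-M1, 2000 cells/well, cultured 16–30 h; cpd up to 46 uM; carbachol (50 uM solution, stimulation buffer w/ 50 mM LiCl, pH 7.4), 30 min 37C; IP-One TR-FRET, 10 min RT; Ex 320/Em 665, 620; Hill-fit AC50.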
NPSR antag: antagonists of human neuropeptide S receptor cAMP signaling. 220,000 tested, 1% active. Potency, µM (titrated, usually from 38.3 µM), without a hit: top-dose activity change, negative = inhibition, usual class: inhibitors. AID 1461. Q6W5P4. CHO-NPSR cells, cAMP TR-FRET, antagonist mode; note: potency is the fitted concentration of half-maximal effect; % is set by controls: 0 for no effect and ±100 for the full control effect; nearly all actives have a fitted effect of over 50% in size
Target sequence (Q6W5P4 whole entry, looked up): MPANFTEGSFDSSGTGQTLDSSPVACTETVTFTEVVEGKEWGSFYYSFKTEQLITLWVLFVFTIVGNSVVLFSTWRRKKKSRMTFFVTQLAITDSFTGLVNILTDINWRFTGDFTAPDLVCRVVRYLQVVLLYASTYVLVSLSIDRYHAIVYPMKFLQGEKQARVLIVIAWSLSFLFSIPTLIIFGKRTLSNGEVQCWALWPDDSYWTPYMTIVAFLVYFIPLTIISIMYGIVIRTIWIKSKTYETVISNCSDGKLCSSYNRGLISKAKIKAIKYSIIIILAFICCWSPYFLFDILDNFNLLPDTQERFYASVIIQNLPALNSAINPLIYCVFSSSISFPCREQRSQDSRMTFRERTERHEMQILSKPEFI
HTT ATP protect: protects HTT-Q103 PC12 cells, measured by ATP; PC12 HTT-Q103 induced, cytoprotection, ATP luminescence, 40 h; Potency, µM (series often up to 56.4 µM), for inactives: cytoprotection (ATP increase), actives largely listed as activators; AID 1471; 230,000 tested, 0.14% active; note: potency is the fitted concentration of half-maximal effect; % of control where 0% means no effect; nearly all actives have a fitted effect of over 45% in size
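Huntington model: PC12 line, ecdysone-inducible HTTQ103 exon1–GFP, tebufenozide 100 nM. Test articles in a dose series. Endpoint luminescence from cellular ATP.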
Lamin A splicing: LMNA splicing modulation | HeLa LMNA splicing GFP/RFP minigene ratio, 48 h | Potency, µM (top dose mostly 46.1 µM), inactives show at the highest dose ratio change, negative = inhibition, hits mostly inhibitors | AID 1487 | 200,000 tested, 0.01% active; active = well fitted inhibition curve with a large enough effect in the signal ratio, with a control signal flat, not every such curve was filed as active; inconclusive = small, poorly fitted or top-dose-only effect, or effect the other way, or a change in a side signal; the % refers to the signal ratio; note: potency is the fitted concentration of half-maximal effect; % is set by controls: 0 for no effect and ±100 for the full control effect
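Read-out is the ratio of GFP to DsRed2 object intensity, acquired by 488 nm laser-scanning cytometry on HeLa lamin A-EGFP minigene reporter cells. Compound incubation 48 hrs at 37 °C in Opti-MEM with 2% FBS; DMSO 0.5% final.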
IMPase Li inh: membrane-permeable IMPase blocker, potentiated with lithium; CHO-M1 cells, IP1 TR-FRET (IP-One), carbachol + lithium; Potency, µM (highest dose often 59.4 µM), for the others: top-dose activity, negative = IMPase inhibition, actives largely listed as inhibitors; 210,000 tested, 0.35% active; AID 1457;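 note: IP1 builds up when IMPase is blocked and the TR-FRET signal falls; potency is the fitted concentration of half-maximal effect; plate controls were basal vehicle for no effect and high inhibitor control for full effect; nearly all actives have a fitted effect of over 50% in size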
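IP1 accumulation measured by competitive TR-FRET in lysed CHO-M1 cells after 30 min compound exposure at 37C, with a small lithium addition to potentiate weak responses. Hill-equation AC50 from ratio and donor-channel data.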
* hit, by the source's call; ? = inconclusive; . = not tested or not shown; ! = repeats disagree; [ ] = dose if it differs, or a comment. Unless noted, calls come from the whole dose curve; as a rule, active = well fitted curve in the direction sought with a large enough effect; inconclusive = small, poorly fitted or top-dose-only effect, or another doubt; inactive = no such curve, though single readings can be large; an effect the other way counts as inactive or inconclusive.

SMILES	HTT aggregate	IMPase cell inh	NPSR antag	HTT ATP protect	Lamin A splicing	IMPase Li inh
CCSc1nc(-c2ccccc2)nc(C(Cl)Cl)n1	10µM*	2	-33%	6%[1.9 µM]	?	0%
Cc1cc(C)c(/C=C2/C(=O)Nc3ccccc32)[nH]1	.	12	.	28%[1.9 µM]	.	.
CCCCNCC	.	.	.	10%	.	4%
N#C[C@@H](N=Nc1ccccc1C(=O)O)C(N)=O	.	.	.	-21%[10 µM]	.	2%
CCOC(=O)N/N=C1/C[C@@H](O)[C@@H](O)[C@@H]2[C@@H]3C(=O)N(C[C@@H]4CCCO4)C(=O)[C@H]3CC[C@@H]12	.	.	.	-49%[10 µM]	.	.
COc1cccc(N2CCN(c3c(C#N)c(C(F)(F)F)nn3C)CC2)c1	11µM*	5	-11%[46.1 µM]	26%	?	29%[38.3 µM]
COc1ccc(Oc2c(Cl)cnn(-c3ccc(F)cc3)c2=O)cc1	3%	9	?	-8%[10 µM]	2%	-3%
CN1CCc2c(sc(NC(=O)c3cc4cc([N+](=O)[O-])ccc4s3)c2C(N)=O)C1	7.1µM*	.	-26%	-202%	.	13%
COc1ccc(O[C@H]2C=C[C@@H](c3ccccc3)O[C@H]2COC(=O)CC/C(C)=N\O[C@@H](C)CN2CCCCc3nc(C)c(C)cc32)cc1	.	.	.	10%[10 µM]	.	.
Cc1ccc(C(NC(=O)C(C)C)c2cc([N+](=O)[O-])c3cccnc3c2O)cc1 (stereo not given)	20µM*	.	0%	-33%[10 µM]	?	-7%
COc1ccc(C2C3=C(CC(C)(C)CC3=O)Oc3ncn(Cc4ccccc4)c(=N)c32)cc1 (stereo not given)	-19%	7	-27%[46.1 µM]	4µM*	-7%	3%[38.3 µM]
CN(C)c1ccc(N=Nc2ccccc2C(=O)OCC(=O)NC2CCCC2)cc1	6.3µM*	-1	?	-20%[10 µM]	-15%	.
CCCCN(c1ccccc1)c1ncnc(N)c1[N+](=O)[O-]	7.1µM*	5	-6%[46.1 µM]	13%	?	12%[38.3 µM]
CC1=C(/C=C/C(=C/C=C/C(C)=C/C(=O)O)c2ccc(C)cc2)C(C)(C)CCC1	.	.	.	38%	.	10%
CC(NC(=O)Cn1ncc(Cl)c(Cl)c1=O)C12CC3CC(CC(C3)C1)C2 (stereo not given)	?	.	10µM*	-4%[10 µM]	-22%	5%
O=C(O)c1cncc(C(=O)O)c1	.	.	.	-2%[10 µM]	.	-5%
O=C(Nc1cccnc1)C1(F)C(F)(F)C(F)(F)C(F)(F)C(F)(F)C1(F)F	6.3µM*	1	?	-54%	6%	-2%[38.3 µM]
COC(=O)c1cc(OC)c(OC)cc1NC(=O)Nc1ccc(OC)cc1OC	14%	?	-6%[46.1 µM]	-8%	-6%	-11%[38.3 µM]
C[C@H](C(=O)c1ccccc1)C(c1ccccc1)N1CCOCC1 (stereo not given in full)	.	.	.	.	.	5%
COc1cccc(N2CC(O)=C(c3nc4ccccc4s3)C2=N)c1	-15%[9.22 µM]	.	-20%	-61%[10 µM]	?	?
O=C(O)/C=C\C(=O)Nc1ccccc1C#Cc1ccc(Br)cc1	14%	0	13µM*	-20%[10 µM]	?	-7%
CCN(C(=O)CSc1nc2cc(Cl)ccc2c(=O)n1Cc1ccco1)C1CCS(=O)(=O)C1 (stereo not given)	25%	.	-41%	2.8µM*	.	17%
CCc1nnc(NC(=O)CSc2nnc(-c3ccccc3NC(=O)c3ccccc3)o2)s1	43%[9.22 µM]	6	?	-32%[10 µM]	?	?
COc1c(N2CCNC(C)C2)c(F)cc2c(=O)c(C(=O)O)cn(C3CC3)c12 (stereo not given)	27%	.	.	3.2µM*!	.	4%
COc1ccc(N(C(C)C(=O)N/N=C/c2cc(Br)c(C)o2)S(C)(=O)=O)cc1 (stereo not given)	?	.	0%	0.89µM*	-3%[46 µM]	0%
SMILES	HTT aggregate	IMPase cell inh	NPSR antag	HTT ATP protect	Lamin A splicing	IMPase Li inh
Cc1ccc(-n2ncc3c(NCc4ccco4)ncnc32)cc1C	0.005µM*	.	13%	-62%	.	-9%
CC1(C(=O)NC(=S)NNC(=O)c2ccncc2)CCCCC1	15%	-2	-4%	15%[1.9 µM]	?	2%
O=C(O)CCCC[C@@H]1CCSS1	.	.	-8%[46.1 µM]	.	?	-4%
CC(C)=CCC/C(C)=C/CO/N=C1/C[C@@H](O)[C@@H](O)[C@@H]2[C@@H]3C(=O)N(Cc4ccccc4)C(=O)[C@H]3CC[C@H]12	.	.	.	-3%[10 µM]	.	.
CC(C)(C)c1ccc(-c2cn(-c3ccc(Br)cc3)c3[n+]2CCCS3)cc1	1.3µM*	.	10µM*	-39%[10 µM]	.	24%
C=CCN1C(C(=O)c2ccccc2)=C(OC(=O)COc2ccccc2)c2ccccc2S1(=O)=O	13µM*	.	2%	18%[10 µM]	?	2%
COc1ccc2c(c1)C(=O)[C@H](OC(=O)NCc1ccc3c(c1)OCO3)[C@@H](c1ccc(OC)c(Br)c1)O2	.	.	.	-37%	.	-1%
O=C1/C(=C/c2cccnc2)SC(=S)N1C1CCS(=O)(=O)C1 (stereo not given)	?	-3	-7%[46.1 µM]	17%[10 µM]	20µM*	11%
O=C1C=CC(=O)C(C2=C3C(=O)N(CCc4ccccc4)CC(=O)N3CCC2)=C1	7.1µM*	.	10µM*	.	?	27%
C=CC[n+]1c(-c2ccc(C)cc2)csc1Nc1ccc(NC(C)=O)cc1	?	.	-16%	-34%	?	17%
c1ccc(C2OC3c4cccc5cccc(c45)C3N2c2ccccc2)cc1 (stereo not given)	11µM*	5	2%[46.1 µM]	25%[10 µM]	?	19%
CCc1c(C(=O)O)[nH]c2ccc(Br)cc12	-11%	?	?	-61%	-5%	10µM*
CNC1=C(N(C(C)=O)c2ccc(Br)cc2)C(=O)c2ccccc2C1=O	11µM*	.	-2%	.	?	8%
Oc1ccccc1C1CC(c2cccs2)=NC(c2cccc(Br)c2)N1 (stereo not given)	11µM*	.	-5%	-47%	?	10%
O=C1CC(=O)N(CCc2ccccc2)C(=O)N1CCc1ccccc1	0.4µM*	-3	-13%[46.1 µM]	-9%[0.074 µM]	-5%	19%[38.3 µM]
Cc1nc([N+](=O)[O-])c(Br)n1Cc1ccc(Cl)c(Cl)c1	8.9µM*	.	?	7%[10 µM]	.	-3%
N#CC(c1ccc(Cl)cc1)c1c(Cl)cc(-n2ncc(=O)[nH]c2=O)cc1Cl (stereo not given)	18%	.	.	7%	.	.
c1ccc(-c2nc3nonc3nc2-c2ccccc2)cc1	3.2µM*	12	-2%[46.1 µM]	-140%	?	5%[38.3 µM]
O=C(c1cc(-c2cccnc2)nc2ccc(Br)cc12)N1CCN(c2ncccn2)CC1	8%	-23	?	1%	4%	11µM*
